Data on seven compounds can be found in PubChem BioAssay (Tox21).

“And” between values parts separate entries of the source, which are not always exact repeats. Identical values can stand only once. Unmarked numbers belong to inactive results. Results filed as inconclusive are left out. The source made the active and inactive calls. Unless noted, the call rests on the fitted dose curve; in most records, active means well fitted curve in the direction sought with a large enough effect in the repeat runs; inconclusive means weak or mixed curves; inactive means no such curve, though single readings can be large; an effect the other way counts as inactive or inconclusive.

The nature of experiment [1]: qHTS assay to identify small molecule antagonists of the estrogen related receptor (ERR) signaling pathway from Tox21 library - cell viability counter screen (AID 1224834). Further: nearly all actives have a fitted effect of over 30% in size. Further: potency means the concentration at half of the fitted maximal effect. The essentials: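 CellTiter-Fluor fluorescence, read after 30 min at 37 C, measures viability of ERR cells. Cells plated at 2,000/well and incubated 6 h before pin-tool compound addition, then exposed 17.5 hours at 37 C.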
A general note: qHTS replaces the single test concentration by a dilution series.

Experiment [2] deals with Luciferin 4-monooxygenase (Photinus pyralis) (UniProt P08659). The experiment is described as follows: qHTS assay to identify small molecule inhibitors of firefly luciferase (AID 1224835). Further: nearly all actives have a fitted effect of over 25% in size. The essentials: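 Biochemical qHTS: compounds run as interplate titrations against purified firefly enzyme, with D-luciferin and ATP each at its KM concentration. Light output recorded by CCD imaging.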

A short description of experiment [3]: qHTS assay to identify small molecule agonists of the constitutive androstane receptor (CAR) signaling pathway - cell viability counter screen (AID 1224836). Further: nearly all actives have a fitted effect of over 45% in size. The essentials: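 HepG2 cells stably carrying hCAR and a CYP2B6-2.2kb reporter were plated 4 h, then given compounds at 15 concentrations plus PK11195 (final 0.75 uM). After 23 h at 37 C, viability was read by CellTiter-Fluor fluorescence.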

Experiment [4] is described as follows: qHTS assay to identify small molecule antagonists of the constitutive androstane receptor (CAR) signaling pathway - cell viability counter screen (AID 1224837). Further: nearly all actives have a fitted effect of over 45% in size. The essentials:
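Cytotoxicity counter-screen: CellTiter-Fluor fluorescence after 23 h compound exposure (15-point qHTS) in double-stable HepG2-CYP2B6-hCAR cells, with 50 nM CITCO added.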

Experiment [5] can be described thus: qHTS assay to identify small molecule antagonists of the estrogen related receptor signaling pathway with the pleiotropic PPARgamma coactivator (PGC) from Tox21 10K library - cell viability counter screen (AID 1224840; active means well fitted cell-killing curve with a large enough effect in the repeat runs, not every such curve was filed as active; further: nearly all actives have a fitted effect of over 40% in size). The essentials:
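Counter-screen for cytotoxicity: after 17.5 h compound exposure at 37 C, CellTiter-Fluor reagent added to PGC/ERR cells for 30 min and fluorescence read. Cells were seeded at 2,000 per well 6 h before dosing.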

Experiment [6] in a line: qHTS assay to identify small molecule antagonists of the estrogen related receptor signaling pathway with the pleiotropic PPARgamma coactivator (PGC) from Tox21 10K library (AID 1224841; call rule not given here; further: actives are mostly falling curves and most rising ones were filed inactive; nearly all actives have a fitted effect of over 50% in size; further: potency means the concentration at half of the fitted maximal effect). The essentials: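 Luminescence (One-Glo, 30 min at room temperature) after 18 h compound treatment at 37 C of PGC/ERR reporter cells plated at 2,000 cells/well and settled 6 h beforehand.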

Experiment [7] can be described thus: qHTS assay to identify small molecule agonists of the estrogen related receptor signaling pathway with the pleiotropic PPARgamma coactivator (PGC) from Tox21 10K library (AID 1224842). Further: nearly all actives have a fitted effect of over 15% in size. The essentials:
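PGC/ERR reporter cell line, 2,000 cells per well, incubated 6 h at 37 C before 23 nL compound in DMSO was added. After 18 h at 37 C, One-Glo luminescence read following 30 min at room temperature.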

For experiment [8], the target named is Thyrotropin receptor (Homo sapiens) (UniProt P16473). The experiment is described as follows: qHTS assay to identify small molecule agonists of the thyroid stimulating hormone receptor (TSHR) signaling pathway (AID 1224843; calls by dose curve; further: nearly all actives have a fitted effect of over 45% in size). The essentials: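 Agonist-mode screen: TSHR HEK293 cells received test chemicals for half an hour at room temperature, then HTRF cAMP detection reagents for one hour prior to fluorescence measurement. Each chemical ran as a 15-concentration series, triplicated.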

The nature of experiment [9]: qHTS assay to identify small molecule agonists of the hypoxia (HIF-1) signaling pathway - cell viability counter screen (AID 1224844; calls by dose curve; further: nearly all actives have a fitted effect of over 50% in size). The essentials: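 Cytotoxicity measured by CellTiter-Glo ATP luminescence in the wells also read for beta-lactamase signal. Cells were HRE-bla ME-180 (2,000/well, 0.5% dialyzed FBS), exposed to compounds for 17 h at 37C.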
Experiment [10] in a line: qHTS assay to identify small molecule agonists of the hypoxia (HIF-1) signaling pathway (AID 1224846; active means well fitted activation curve with a large enough effect in the signal ratio in the repeat runs, not every such curve was filed as active; the % refers to the signal ratio). The essentials:
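Compounds added to ME-180 cells carrying hypoxia-response-element beta-lactamase reporter (0.5% dialyzed FBS, 5 h preplating), 17 h at 37C; agonist activity detected by CCF4-AM B/G FRET read-out.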

Experiment [11] is described as follows: qHTS assay to identify small molecule agonists of H2AX - cell viability counter screen (AID 1224847; calls by dose curve; further: nearly all actives have a fitted effect of over 30% in size; further: potency means the concentration at half of the fitted maximal effect; on activity change, negative = cytotoxicity: top concentration of the series differs between compounds). The essentials: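 Wild-type CHO-K1 cells (10% FBS medium) were plated overnight at 37C, exposed to compounds at 15 concentrations for 3 hr at 37C (0.76% DMSO final), and viability was read as CellTiter-Glo luminescence after 30 min at room temperature.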

Experiment [12] is described as follows: qHTS assay to identify small molecule antagonists of the estrogen related receptor (ERR) signaling pathway from Tox21 library (AID 1224848). Further: nearly all actives have a fitted effect of over 50% in size. Further: potency means the concentration at half of the fitted maximal effect. The essentials:
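Quantitative high-throughput format: ERR reporter cells (2,000/well) pre-incubated 6 h, treated 18 h at 37 C with compounds in DMSO alongside positive and negative controls, then read by ONE-Glo luminescence.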

Experiment [13] can be described thus: qHTS assay to identify small molecule agonists of the estrogen related receptor (ERR) signaling pathway from Tox21 library (AID 1224849; calls by dose curve; further: nearly all actives have a fitted effect of over 15% in size). The conditions noted are these: ERR reporter cell line, ONE-Glo luciferase, 18 h; at 42.5 µM (top of the series). The essentials:
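Luminescent agonist read-out (One-Glo, 30-minute room-temperature incubation) following 18-hour compound treatment at 37 C of the ERR cell line, which had been plated 6 hours before dosing.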

The nature of experiment [14]: qHTS RealTime-Glo MT Cell Viability Assay in HepG2 cells - 24 hour (AID 1224867). Further: nearly all actives have a fitted effect of over 50% in size. The essentials:
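HepG2 cells were seeded at 600 cells/well together with NanoLuc luciferase and a cell-permeant prosubstrate, preincubated 5 h at 37 C/5% CO2, then pin-dosed with compounds in DMSO. Nonlytic luminescence from viable cells was read at each time point.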

The nature of experiment [15]: qHTS RealTime-Glo MT Cell Viability Assay in HEK293 cells - 32 hour (AID 1224868). Further: nearly all actives have a fitted effect of over 50% in size. Further: potency means the concentration at half of the fitted maximal effect. On activity change, negative = cytotoxic: top concentration of the series differs between compounds. The essentials:
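HEK293 cells were seeded at 600 cells/well together with NanoLuc luciferase and cell-permeant prosubstrate, preincubated 5 h at 37 C/5% CO2, then given compound in DMSO by pintool. Luminescence from viable-cell prosubstrate reduction was read repeatedly over 40 h.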

A short description of experiment [16]: A CellTox Green Cytotoxicity Assay to monitor cytotoxicity in HEK293 cells - 0 hour (AID 1224869). Further: nearly all actives have a fitted effect of over 50% in size. The essentials: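 Fluorescence from a DNA-binding dye excluded by viable cells was measured repeatedly in the same HEK293 wells (600 cells/well) during continuous compound exposure at 37 C. Each assay gives one read point: 0, 8, 16, 24, 32 or 40 h.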
Experiment [17] can be described thus: qHTS RealTime-Glo MT Cell Viability Assay in HepG2 cells - 40 hour (AID 1224870). Further: nearly all actives have a fitted effect of over 50% in size. The essentials:
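HepG2 cells (600/well) mixed with RealTime-Glo MT reagent, settled 5 h at 37 C/5% CO2 before compound addition. Nonlytic NanoLuc luminescence from viable-cell prosubstrate reduction read repeatedly during 40 h treatment at 37 C.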

Experiment [18] is described as follows: qHTS assay to identify small molecule agonists of H2AX (AID 1224845; active means well fitted activation curve with a large enough effect in the signal ratio in the repeat runs, not every such curve was filed as active; the % refers to the signal ratio). The essentials:
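Wild-type CHO-K1 cells, plated overnight, exposed 3hr at 37C to 15 concentrations (0.76% DMSO final). Lysed, then HTRF anti-pH2AX (S139) cryptate and anti-H2AX-d2 antibodies, 24 hr room temperature; 665/620 nm emission read.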

The target of experiment [19] is Nuclear receptor subfamily 1 group I member 3 (Homo sapiens) (UniProt Q14994). The experiment is described as follows: qHTS assay to identify small molecule antagonists of the constitutive androstane receptor (CAR) signaling pathway (AID 1224838).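 Further: HepG2 cells stably expressing hCAR with CYP2B6 luciferase reporter stimulated by CITCO; nearly all actives have a fitted effect of over 40% in size.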 The essentials:
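Antagonism measured as luciferase signal (ONE-Glo, 30 min, room temperature) in CAR-stimulated cells: HepG2-CYP2B6-hCAR double-stable line exposed 24 hr at 37 C to compound in a 15-point series plus 50 nM CITCO.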
On the % scale 0 is the no-effect control and ±100 the full control effect.

Thyrotropin receptor (Homo sapiens), sequence (P16473 whole entry, looked up): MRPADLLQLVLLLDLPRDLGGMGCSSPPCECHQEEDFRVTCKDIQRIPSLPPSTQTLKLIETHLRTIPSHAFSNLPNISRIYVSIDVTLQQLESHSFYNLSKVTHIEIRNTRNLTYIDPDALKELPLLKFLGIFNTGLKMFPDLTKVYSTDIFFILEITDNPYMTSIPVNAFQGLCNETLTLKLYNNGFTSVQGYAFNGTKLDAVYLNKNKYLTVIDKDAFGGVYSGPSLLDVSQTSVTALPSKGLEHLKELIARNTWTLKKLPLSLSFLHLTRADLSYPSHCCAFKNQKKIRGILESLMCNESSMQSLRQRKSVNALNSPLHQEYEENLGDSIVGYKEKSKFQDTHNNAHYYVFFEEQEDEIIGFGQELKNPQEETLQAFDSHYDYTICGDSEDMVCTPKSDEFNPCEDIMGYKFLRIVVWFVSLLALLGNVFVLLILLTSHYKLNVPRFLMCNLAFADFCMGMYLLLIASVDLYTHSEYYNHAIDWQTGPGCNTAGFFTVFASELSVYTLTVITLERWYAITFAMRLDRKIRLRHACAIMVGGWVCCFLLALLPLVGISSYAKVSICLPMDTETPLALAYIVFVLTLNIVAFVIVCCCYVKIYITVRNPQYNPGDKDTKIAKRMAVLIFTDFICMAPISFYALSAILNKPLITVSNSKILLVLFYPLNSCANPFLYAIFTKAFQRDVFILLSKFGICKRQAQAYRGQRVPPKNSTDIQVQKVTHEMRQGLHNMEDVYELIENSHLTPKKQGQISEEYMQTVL
Nuclear receptor subfamily 1 group I member 3 (Homo sapiens), sequence (Q14994 whole entry, looked up): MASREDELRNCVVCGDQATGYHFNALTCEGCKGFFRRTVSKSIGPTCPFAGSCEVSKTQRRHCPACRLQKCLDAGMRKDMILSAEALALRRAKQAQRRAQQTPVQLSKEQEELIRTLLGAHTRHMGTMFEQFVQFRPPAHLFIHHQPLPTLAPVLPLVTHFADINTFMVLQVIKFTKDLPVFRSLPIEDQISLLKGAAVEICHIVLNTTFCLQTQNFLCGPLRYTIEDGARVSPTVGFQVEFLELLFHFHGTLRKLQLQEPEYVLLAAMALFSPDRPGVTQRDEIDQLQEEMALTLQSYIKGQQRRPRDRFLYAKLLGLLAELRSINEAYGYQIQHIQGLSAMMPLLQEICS
Luciferin 4-monooxygenase (Photinus pyralis), sequence (P08659 whole entry, looked up): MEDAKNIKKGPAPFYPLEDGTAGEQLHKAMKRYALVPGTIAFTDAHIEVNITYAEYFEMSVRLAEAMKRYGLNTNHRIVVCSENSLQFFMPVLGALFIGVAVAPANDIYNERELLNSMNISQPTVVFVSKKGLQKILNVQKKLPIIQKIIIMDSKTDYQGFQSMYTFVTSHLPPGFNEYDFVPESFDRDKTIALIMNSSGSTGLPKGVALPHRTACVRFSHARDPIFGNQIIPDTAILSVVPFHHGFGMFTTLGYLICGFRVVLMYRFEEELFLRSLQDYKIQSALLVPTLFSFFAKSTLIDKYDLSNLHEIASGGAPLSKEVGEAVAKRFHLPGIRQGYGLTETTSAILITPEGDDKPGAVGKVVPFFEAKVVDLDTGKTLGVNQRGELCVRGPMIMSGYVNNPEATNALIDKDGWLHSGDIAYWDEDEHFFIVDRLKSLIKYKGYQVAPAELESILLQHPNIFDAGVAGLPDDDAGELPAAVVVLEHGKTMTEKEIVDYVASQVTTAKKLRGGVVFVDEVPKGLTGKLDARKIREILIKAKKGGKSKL

Turning to `CC(=O)Oc1cc2c(s1)CCN(C(C(=O)C1CC1)c1ccccc1F)C2` (stereo unspecified), the Potency result in experiment [1], in [2], in experiment [3], in experiment [4], in experiment [5] and in [6] was “inactive” each time. Also, the Potency result in experiment [7], in experiment [8], in experiment [9], in experiment [10], in experiment [11] and in experiment [12] was “inactive” each time. Further, the Potency entry in experiment [14], in experiment [15], in experiment [16] and in [17] was “inactive” each time. Further, the activity change, positive = activation in experiment [13] was -6.5%.
For the compound `CN(C)C(=O)COC(=O)Cc1ccc(OC(=O)c2ccc(N=C(N)N)cc2)cc1`, the Potency entry in experiment [1], in experiment [2], in experiment [3], in [4], in experiment [5] and in experiment [6] was “inactive” each time. The Potency result in experiment [7], in [8], in experiment [18], in [10], in experiment [11] and in experiment [12] was “inactive” each time. The Potency result in experiment [14], in experiment [15] and in [17] was “inactive” in each case. Further, the activity change, positive = activation in [13] is -1.22%.
`CCCCNS(=O)(=O)c1ccc(C)cc1`: the Potency result in experiment [1], in [2], in [3], in experiment [4], in [19] and in [5] was “inactive” in each case. Also, the Potency entry in experiment [9], in [18], in experiment [10], in experiment [14], in experiment [15] and in [16] was “inactive” in each case. Besides, in [17], the Potency result is “inactive”.
As to `Oc1ccccc1O`, the Potency in experiment [1] was 43.8 µM (active); in experiment [15], 39.4 µM (active) and 21.9 µM (active). Further, the Potency entry in [2], in experiment [3], in experiment [4], in experiment [19], in [8] and in experiment [11] was “inactive” in each case. Further, the Potency entry in [14], in experiment [16] and in experiment [17] was “inactive” throughout.
`CC(CO)Oc1ccccc1` (stereo unspecified): the Potency result in experiment [1], in experiment [2], in [3], in experiment [4], in experiment [5] and in experiment [8] was “inactive” throughout. Further, the Potency entry in experiment [9], in experiment [18], in [10], in experiment [11], in experiment [14] and in [15] was “inactive” each time. In addition, the Potency result in [16] and in experiment [17] was “inactive” in each case.
As for `CC(C)(C)CC(C)(C)c1ccc(Nc2ccc(C(C)(C)CC(C)(C)C)cc2)cc1`, the viability change, negative = cytotoxic in [1] is 0.525% [at 8.39 µM]; in experiment [3], -0.428% [at 8.39 µM]; in experiment [5] it was -0.792% [at 8.39 µM]. For the same compound, in [2], the activity change, negative = inhibition is -2.16% [at 10.5 µM]. Further, the activity change, negative = cytotoxicity was 7.27% [at 8.39 µM] in experiment [4] and 0.0274% [at 6.97 µM] in experiment [14]. Moreover, in experiment [19], the activity, negative = inhibition is 33.1% [at 8.39 µM]. The activation in experiment [8] was 21.9% [at 8.39 µM]; in experiment [10], 3.2% [at 7.01 µM]. Besides, in experiment [18], the activation (H2AX phosphorylation) is 0.788% [at 14 µM]. Further, the activity change, negative = cytotoxic in [15] was 9.22% [at 6.97 µM]; in experiment [17] it was -1.04% [at 6.97 µM]. Further, in experiment [16], the cytotoxicity is 3.78% [at 6.97 µM].
On to `CCCCCCCCCCCCOCCOCCOCCOCCOCCOCCOCCOCCOCCO`, for which the Potency in experiment [1] was 26.6 µM (active); in experiment [6], 5.31 µM (active); in experiment [11] it was 55.2 µM (active); in experiment [12], 2.98 µM (active); in experiment [15], 5.35 µM (active). For the same compound, the Potency result in [2], in [19], in experiment [7], in experiment [18], in experiment [16] and in experiment [17] was “inactive” throughout. For the same compound, the activity change, positive = activation in [13] was -54.8%.
